Some test systems named below: SR leukemia; RPMI-8226 leukemia; OVCAR-8 ovarian; OVCAR-5 ovarian; OVCAR-4 ovarian; SK-OV-3 ovarian; IGROV1 ovarian; OVCAR-3 ovarian; HS 578T breast; NCI/ADR-RES ovarian; BT-549 breast; MDA-MB-435 melanoma; SW-620 colon; MCF7 breast; HCT-116 colon; HCC-2998 colon; KM12 colon; T-47D breast.
Common to all, as to test: NCI-60 one-dose screen, 48 h (100 = growth as untreated, 0 = no growth, -100 = all killed)
Holding throughout (conditions): 10 µM unless noted

Compounds without any hit were thinned out: in the full panel of roughly 83,000, 20% have a hit.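 48-hour exposure, single concentration, 96-well plates; percent growth endpoint where 0 means no net growth. Active: below 10.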 Unmarked numbers belong to inactive results. Active and inactive are the calls of the source.

Regarding `CN1CCN(C(=O)OCc2nc3c(N4CCOCC4)nc(Cl)nc3n2C)CC1`, the growth in the assay on SR leukemia was -28% (active); with RPMI-8226 leukemia it was -28.2% (active); with OVCAR-8 ovarian, -80.3% (active); in the assay with OVCAR-5 ovarian it was -73.7% (active); in the assay on OVCAR-4 ovarian, -39.5% (active); in the assay with SK-OV-3 ovarian it was 69.9%. Further, the growth in the assay on IGROV1 ovarian was -95.4% (active); in the assay on OVCAR-3 ovarian, -80.4% (active); with HS 578T breast, -31.2% (active); in the assay on NCI/ADR-RES ovarian, -1.09% (active); in the assay on BT-549 breast, -84.2% (active); in the assay on MDA-MB-435 melanoma, -55.4% (active). In addition, the growth with SW-620 colon was -84.9% (active); in the assay with MCF7 breast, -45.9% (active); in the assay with HCT-116 colon, -88.5% (active); in the assay with HCC-2998 colon, -9.16% (active).
For the molecule `Cc1ccc(Cl)cc1N1CCN(C(=O)[C@@H]2C[C@@H]2c2ccc(F)cc2)CC1`, the growth with SR leukemia is 80.4%; in the assay on RPMI-8226 leukemia, 62.9%; in the assay on OVCAR-8 ovarian, 90.5%; in the assay with OVCAR-5 ovarian it was 94.4%; with OVCAR-4 ovarian, 85.9%; with SK-OV-3 ovarian, 90.3%. Further, the growth was 71.1% in the assay on IGROV1 ovarian; 95.3% in the assay with OVCAR-3 ovarian; 90.9% with HS 578T breast; 89.7% with NCI/ADR-RES ovarian; 97.6% with BT-549 breast; 97.6% with MDA-MB-435 melanoma. In addition, the growth in the assay with SW-620 colon was 101%; in the assay on MCF7 breast it was 90.6%; with HCT-116 colon it was 68.8%; in the assay on HCC-2998 colon, 98.8%; in the assay with KM12 colon it was 85.1%.
Consider `O=C(N/N=C/c1ccc(O)cc1O)c1cccc(Nc2ccnc(C(F)(F)F)c2)c1`, for which the growth is 21.7% in the assay with SR leukemia; 30.8% with RPMI-8226 leukemia; 22.7% in the assay with OVCAR-8 ovarian; 47.8% with OVCAR-5 ovarian; 39.9% in the assay on OVCAR-4 ovarian; 25.1% with SK-OV-3 ovarian. In addition, the growth in the assay with IGROV1 ovarian was 34.2%; in the assay with OVCAR-3 ovarian it was 32%; in the assay with HS 578T breast, 44.8%; with NCI/ADR-RES ovarian it was 49.6%; with T-47D breast, 28.8%; in the assay on BT-549 breast, 42.3%. The growth with SW-620 colon is 35.7%; with MCF7 breast, 21.2%; with HCT-116 colon, 12.3%; with HCC-2998 colon, 33.7%; in the assay with KM12 colon it was 34.7%.
Turning to `O=C1/C(=C/c2ccc(-c3cccc(C(F)(F)F)c3)o2)SC(=S)N1CCc1ccc(O)cc1`, the growth in the assay with SR leukemia was 32.5%; with RPMI-8226 leukemia, 68.3%; in the assay on OVCAR-8 ovarian, 15.2%; in the assay on OVCAR-5 ovarian it was 82.7%; in the assay on OVCAR-4 ovarian, 48.5%; in the assay with SK-OV-3 ovarian, 85.4%. Moreover, the growth is 48.8% in the assay on IGROV1 ovarian; 63.4% with OVCAR-3 ovarian; 69.4% in the assay on HS 578T breast; 81.7% with NCI/ADR-RES ovarian; 53.8% in the assay on T-47D breast; 75.7% in the assay with BT-549 breast. Moreover, the growth in the assay on SW-620 colon was 86.1%; in the assay with MCF7 breast, 84.9%; with HCT-116 colon it was 76%; in the assay with HCC-2998 colon, 107%.
Take `O=[N+]([O-])c1ccc2[nH]c3nccc(NCc4cccc(Cl)c4)c3c2c1`: the growth in the assay on SR leukemia was 50.5%; in the assay on RPMI-8226 leukemia, 82.9%; in the assay on OVCAR-8 ovarian, 37.5%; with OVCAR-5 ovarian, 86.3%; with OVCAR-4 ovarian, -35% (active); in the assay on SK-OV-3 ovarian, 91.9%. The growth in the assay with IGROV1 ovarian was 93.1%; with OVCAR-3 ovarian, 49.8%; in the assay on HS 578T breast it was 17.5%; with NCI/ADR-RES ovarian, 64.4%; with T-47D breast, 67.4%; in the assay on BT-549 breast, 70%. Also, the growth was 63.6% in the assay on SW-620 colon, 82.4% with MCF7 breast, 67.6% with HCT-116 colon and 114% in the assay with HCC-2998 colon.
As to `[2H]C([2H])([2H])Oc1cccc(/C=C/C(=O)/C=C(/C=C/c2cccc(OC([2H])([2H])[2H])c2OC([2H])([2H])[2H])OB(F)F)c1OC([2H])([2H])[2H]`, the growth is 23.3% with SR leukemia; 46% with RPMI-8226 leukemia; 20.6% with OVCAR-8 ovarian; 106% in the assay on OVCAR-5 ovarian; 71.5% in the assay on OVCAR-4 ovarian; 105% in the assay with SK-OV-3 ovarian. For the same molecule, the growth with IGROV1 ovarian is 73.3%; in the assay with OVCAR-3 ovarian, 39.2%; with HS 578T breast it was 91.9%; in the assay on NCI/ADR-RES ovarian, 50.6%; with T-47D breast it was 50.6%; in the assay with BT-549 breast, 86.2%. The growth was 46.7% in the assay on SW-620 colon, 26.2% in the assay with MCF7 breast, 41.5% in the assay on HCT-116 colon and 122% in the assay with HCC-2998 colon.
Consider `O=C(/C=C/c1ccc(F)cc1)Nc1ncc(Cc2ccc(F)cc2)s1`, for which the growth with SR leukemia was 25.2%; in the assay on RPMI-8226 leukemia it was 44.9%; with OVCAR-8 ovarian, 51.9%; in the assay on OVCAR-5 ovarian it was 62.8%; in the assay with OVCAR-4 ovarian, 64.3%; in the assay on SK-OV-3 ovarian it was 41.4%. Besides, the growth is 46.8% in the assay with IGROV1 ovarian; 12.4% in the assay on OVCAR-3 ovarian; 23% with HS 578T breast; 35.5% with NCI/ADR-RES ovarian; 28% in the assay with T-47D breast; 67.3% in the assay on BT-549 breast. Also, the growth was 25.3% in the assay with SW-620 colon; 17.9% in the assay with MCF7 breast; 29.4% in the assay with HCT-116 colon; 26.5% in the assay with HCC-2998 colon; 20.9% with KM12 colon.
As for `O=S(=O)(Nc1ccc(F)cc1)c1ccc(-c2cnc(C3CC3)o2)cc1`, the growth in the assay on SR leukemia was 11.6%; in the assay on RPMI-8226 leukemia it was 17.2%; in the assay on OVCAR-8 ovarian, 30.4%; in the assay with OVCAR-5 ovarian it was 59.1%; in the assay with OVCAR-4 ovarian, 69.9%; in the assay with SK-OV-3 ovarian, 39.7%. In addition, the growth with IGROV1 ovarian was 37.9%; with OVCAR-3 ovarian, 10.2%; in the assay with HS 578T breast, 14.1%; in the assay on NCI/ADR-RES ovarian, -0.888% (active); with T-47D breast, 32.6%; with BT-549 breast it was 52.8%. Further, the growth in the assay with SW-620 colon was 20.6%; in the assay on MCF7 breast, 16.3%; with HCT-116 colon, 18.8%; in the assay with HCC-2998 colon, 56.4%; with KM12 colon, 21.2%.
